Test results reported in PubChem BioAssay AID1256 (The Scripps Research Institute Molecular Screening Center, 2008).
Some of the results follow. Activity calls are given as the source filed them. Rule as the data show it: active = inhibition above about 20%; inactive = the rest.

Biological target: Neuropeptide Y receptor type 1 (Homo sapiens) (UniProt P25929)
Assay: NPY-Y1 receptor antagonists, selectivity check, counter-screen for NPY-Y2 antagonist project, cell-based (AID 1256);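 also: cells challenged with NPY then isoproterenol with cAMP sensed through a CNG channel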
Details: cell-based NPY-Y1 antagonism counterscreen; at 3.6 µM; hits give high values

Sequence of Neuropeptide Y receptor type 1 (Homo sapiens) (P25929 whole entry, looked up): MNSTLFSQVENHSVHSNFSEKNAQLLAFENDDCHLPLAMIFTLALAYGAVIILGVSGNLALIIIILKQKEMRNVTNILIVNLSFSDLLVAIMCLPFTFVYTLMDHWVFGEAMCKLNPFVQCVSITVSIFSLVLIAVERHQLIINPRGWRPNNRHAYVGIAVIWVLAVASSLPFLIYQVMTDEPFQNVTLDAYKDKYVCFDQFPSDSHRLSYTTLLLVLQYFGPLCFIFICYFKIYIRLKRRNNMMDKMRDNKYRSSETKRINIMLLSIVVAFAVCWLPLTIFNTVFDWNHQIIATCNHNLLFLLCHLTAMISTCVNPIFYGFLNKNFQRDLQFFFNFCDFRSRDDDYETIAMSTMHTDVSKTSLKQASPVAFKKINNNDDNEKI

`O=C1CC(c2cccc(Cl)c2)CC(O)=C1C=Nc1ccccc1` (stereo not drawn) was tested. Which inhibition did it give?
The inhibition was 17.3% (inactive).

Which inhibition does the source give for `N#Cc1ccc(N2Cc3ccccc3/C2=N/C(=O)Nc2ccc(Cl)cc2)cc1` here?
The inhibition was 100% (active).

How did the inhibition turn out when `CN(C)Cc1ccc(F)cc1Sc1cc(Cl)ccc1Cl` was run?
Its inhibition is 11.3% (inactive).

With `O=C(Oc1ccccc1)Oc1ccc2c(c1)oc(=O)c1ccccc12` as the compound, how does the inhibition read?
Its inhibition is 3.68% (inactive).

For `COc1ccc(/C(N)=N/OC(=O)CCCc2ccccc2)cc1`, which inhibition is on record?
The inhibition was 6.54% (inactive).

With `COc1ccc(/C=C/C(=O)NC(=S)NN2CCCCC2c2cccnc2)cc1` (stereo not drawn) as the compound, how does the inhibition read?
Its inhibition is 29.1% (active).

For `COc1ccc(NC(=O)/C(Cl)=C(/Cl)S(=O)Cc2ccc(C)cc2)cn1` (stereo not drawn), which inhibition is on record?
Its inhibition is 42.1% (active).

`COc1ccc(-c2nc3ccccc3n2CCC(C)C)cc1OC` was tested. Which inhibition did it give?
The inhibition was 8.19% (inactive).

For `COC(=O)c1ccc(CSc2nc3cc(Cl)ccc3o2)cc1`, which inhibition is on record?
The inhibition was 11.2% (inactive).

Which inhibition does the source give for `Cc1ccccc1OC(=O)Cn1c(C(F)(F)F)nc2ccccc21` here?
The inhibition was 7.05% (inactive).

For `Cc1ccc(S(=O)(=O)N(Cc2ccc(Cl)cc2)c2ccccc2C(=O)NCc2cccnc2)cc1`, which inhibition is on record?
Its inhibition is 28.4% (active).

`O=S(=O)(Cc1cc(Sc2ccccc2)nc(-c2ccccc2)n1)c1ccccc1` was tested. Which inhibition did it give?
Its inhibition is 11.8% (inactive).

`CCCCC(O)(CCCC)C(=O)NN(C(=O)CCl)c1ccccc1` was tested. Which inhibition did it give?
The inhibition was 7.18% (inactive).

`COc1ccc(-c2noc(COc3ccc(Cl)c(C)c3)n2)cc1` was tested. Which inhibition did it give?
Its inhibition is 13.3% (inactive).

`Cc1cc(C(=O)OCC(=O)N2c3ccccc3NC(=O)C2(C)C)c(C)n1-c1ccccc1` was tested. Which inhibition did it give?
The inhibition was 5.21% (inactive).

How did the inhibition turn out when `Cc1ccccc1N1CCN(CCCOc2ccc3c(C)cc(=O)oc3c2)CC1` was run?
The inhibition was 19.3% (inactive).

`CCCCCNC(=O)Cc1ccc(OC)cc1` was tested. Which inhibition did it give?
The inhibition was 1.16% (inactive).

`CC12CN(Cc3ccccc3)CC(C)(CN(Cc3ccccc3)C1)C2=NO` was tested. Which inhibition did it give?
The inhibition was 13.2% (inactive).
